These results are taken from PubChem BioAssay (NCI).

Assay [1] can be described thus: NCI Yeast Anticancer Drug Screen. Data for the rad50 strain (AID 155).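 Also: 0% = growth of vehicle-only cultures of the same strain.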 Particulars: S. cerevisiae rad50 strain growth inhibition; at 50.0 µM; stronger effect = higher value. The method, boiled down: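 Vehicle-treated cultures provide the reference for the growth inhibition reported for compound-exposed, repair-deficient yeast.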
Assay [2] in a line: NCI Yeast Anticancer Drug Screen. Data for the mec2-1 strain (AID 157). Particulars: S. cerevisiae mec2-1 strain, at 50.0 µM, stronger effect = higher value. In outline:
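Using mec2-1 yeast: add compound, measure growth, express inhibition versus vehicle-treated cultures.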

A short description of assay [3]: NCI Yeast Anticancer Drug Screen. Data for the sgs1 mgt1 strain (AID 161).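 Also: 0% = growth of cultures given vehicle only.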 To be noted: S. cerevisiae sgs1 mgt1 strain, at 50.0 µM, stronger effect = higher value. The method, boiled down: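 Growth of a repair-deficient yeast mutant was monitored after compound treatment and expressed as inhibition relative to vehicle-treated cultures.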
A short description of assay [4]: NCI Yeast Anticancer Drug Screen. Data for the cln2 rad14 strain (AID 165).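 Also: 0% = growth equal to vehicle treated cultures.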 To be noted: S. cerevisiae cln2 rad14 strain, at 50.0 µM, stronger effect = higher value. In outline: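 Yeast strain cln2 rad14, bearing defects in cell cycle control and DNA repair, serves as the test system; values reflect growth inhibition compared with vehicle.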
A short description of assay [5]: NCI Yeast Anticancer Drug Screen. Data for the bub3 strain (AID 167). To be noted: S. cerevisiae bub3 mutant strain, at 50.0 µM, stronger effect = higher value. In outline: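 Mutant yeast screening strain plus compound; vehicle-treated cultures serve as the 0% inhibition reference.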
A short description of assay [6]: NCI Yeast Anticancer Drug Screen. Data for the mlh1 rad18 strain (AID 175). To be noted: S. cerevisiae mlh1 rad18 strain growth inhibition; at 50.0 µM; stronger effect = higher value. The method, boiled down: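 Steps: expose repair-defective yeast to compound; measure growth; express inhibition against vehicle-treated controls.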

This is part of a sample that, as a whole, favours compounds with a hit. Of some 79,000 tested, about 15% had one in any assay. Values without a mark were called inactive. Calls of active or inactive are those of the source. Rule as the data show it: active = growth inhibition above about 70%; inactive = the rest.

With `CCOC(=O)/C(=C\c1cc(OC)ccc1OC)P(=O)(OCC)OCC`, the growth inhibition is 39.2% in assay [1]; 25.9% in assay [2]; 18.4% in assay [3]; 21.9% in assay [4]; 7.6% in assay [5]; 16.8% in assay [6].

Turning to `C[n+]1cccc2cccc(N)c21`, the growth inhibition in assay [1] was 22.1%; in assay [2], 0.1%; in assay [3], 11.3%; in assay [4] it was -5.65%; in assay [5], 15.5%; in assay [6], 5.6%.

For the compound `CCCCCCCCCCCCCCCCCC(=O)N/N=C/c1ccc(Cl)cc1`, the growth inhibition in assay [1] is -6.2%; in assay [2], -8.95%; in assay [3], -11.6%; in assay [4], -15.4%; in assay [5], -2.85%; in assay [6], -25.1%.

`Cc1ccccc1S(=O)(=O)Nn1cnc2ccc(S(=O)(=O)Nc3ccc(Cl)cc3)cc2c1=O`: the growth inhibition in assay [1] is 40.1%; in assay [2] it was 0.25%; in assay [3] it was 40.6%; in assay [4], 6.95%; in assay [5], 23.9%; in assay [6], 30.1%.

On to `CCCCC(C(=O)O)C(=O)O`, for which the growth inhibition in assay [1] is -15.3%; in assay [2] it was -13.4%; in assay [3] it was -21.8%; in assay [4], 1.1%; in assay [5], -2.05%; in assay [6], -18.4%.

Turning to `Cc1ccc(-c2nc(SCc3ccc(Cl)cc3)[nH]c(=O)c2CCO)cc1`, the growth inhibition was 55.5% in assay [1]; 14.3% in assay [2]; 38.8% in assay [3]; 34.4% in assay [4]; 47.7% in assay [5]; 32.2% in assay [6].

As to `Cc1ccc(NC2C=C(c3ccccc3)Oc3ccccc32)c(C)c1` (stereo not given), the growth inhibition in assay [1] is 20.1%; in assay [2], -3.7%; in assay [3], 20.9%; in assay [4], -3.25%; in assay [5], 14.1%; in assay [6], 8.45%.

`COc1ccc(/C=N\NC(=O)N/N=C/c2ccc(OC)c(Br)c2)cc1Br`: the growth inhibition in assay [1] was 44.3%; in assay [2] it was 39.7%; in assay [3], 44.6%; in assay [4] it was 49.5%; in assay [5] it was 39.2%; in assay [6], 71.7% (active).

With `COC(OC)c1cc(C(=O)O)c2ccccc2n1`, the growth inhibition is -9.45% in assay [1]; -31.2% in assay [2]; -9.85% in assay [3]; -4.6% in assay [4]; -22.2% in assay [5]; -6.6% in assay [6].

As to `COC(=O)c1c(C)oc(C)c1-c1ccc(OCc2ccccc2)c(OC)c1`, the growth inhibition in assay [1] was 8.7%; in assay [2], -12.8%; in assay [3], -35.8%; in assay [4] it was 7.6%; in assay [5] it was 1.25%; in assay [6], 2.7%.

In the case of `COC1CC(OC(=O)c2ccccc2)C(OC(=O)c2ccccc2)C(CBr)O1` (stereo not given), the growth inhibition in assay [1] is 85.3% (active); in assay [2] it was 90.2% (active); in assay [3], 88.6% (active); in assay [4] it was 91% (active); in assay [5], 80.1% (active); in assay [6], 89.1% (active).

`O=C(Nc1ccc(Br)cc1C(F)(F)F)C(F)(F)F`: the growth inhibition was 6% in assay [1]; -5.7% in assay [2]; -2.15% in assay [3]; -28.9% in assay [4]; 1.9% in assay [5]; -16.2% in assay [6].

With `O=C1CSC(c2ccc(Cl)c([N+](=O)[O-])c2)N1c1nncs1` (stereo not given), the growth inhibition is 7.9% in assay [1]; 4.6% in assay [2]; 24.2% in assay [3]; 12.7% in assay [4]; 10% in assay [5]; 25.1% in assay [6].

Regarding `CCCC(N)C(=O)NC(Cc1c[nH]c2ccccc12)C(=O)O` (stereo not given), the growth inhibition in assay [1] is -23.9%; in assay [2], -6.65%; in assay [3], -12%; in assay [4], -0.3%; in assay [5], 0.9%; in assay [6], 2.05%.

With `Cc1cc(C)c2nccc(/C=C/c3ccc(N(C)C)cc3)c2c1`, the growth inhibition is -15.3% in assay [1]; 0.4% in assay [2]; -15.5% in assay [3]; -27.2% in assay [4]; -19.4% in assay [5]; -6.95% in assay [6].

`CCC1(C)NC(=O)OC1=O` (stereo not given): the growth inhibition in assay [1] is 2.25%; in assay [2], -5.7%; in assay [3] it was -27.6%; in assay [4] it was 7.75%; in assay [5] it was 20.5%; in assay [6], 4.65%.

Consider `CC(C)(CC(=O)Nc1ccccc1)C(=O)O`, for which the growth inhibition in assay [1] is -11.8%; in assay [2], -7.05%; in assay [3], -19.4%; in assay [4], -12.1%; in assay [5], -56.9%; in assay [6], -0.4%.

As to `COc1cccc2c1N=c1c(Cl)c3c(c(Cl)c1O2)=Nc1c(OC)cccc1O3`, the growth inhibition in assay [1] was -17.9%; in assay [2], -1.45%; in assay [3], -0.25%; in assay [4], -13.9%; in assay [5], -8.5%; in assay [6], -20.4%.

Take `N#CC1CNCCC1=N` (stereo not given): the growth inhibition was -5.75% in assay [1]; -3.2% in assay [2]; 13.4% in assay [3]; -1.1% in assay [4]; -1.55% in assay [5]; -6.8% in assay [6].

On to `OCCN(CCO)c1ncnc2c1ncn2Cc1ccccc1`, for which the growth inhibition was -7.15% in assay [1]; -7.5% in assay [2]; -7.05% in assay [3]; -42.2% in assay [4]; 8.15% in assay [5]; -20.2% in assay [6].
